Experimental data: PubChem BioAssay (EPA / NIEHS)
Calls of active or inactive are those of the source. How the source made its calls: active means hit-call score of the fitted dose curve at least 0.9, where 1 is the maximum; inactive means score below 0.9.

assay: APR_HepG2_StressKinase_72hr: Apredica 72-hour HepG2 Assay for Stress Kinase (AID 2282921); conditions: HepG2 stress kinase (phospho-c-Jun) imaging, actives raise or lower the signal
Summary of the method: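 Dose 0.39–200 uM (10 pts, duplicate), 0.5% DMSO; 72 h; fix 3.7% formaldehyde 30 min RT; Triton permeabilize; anti-phospho-c-Jun/Cy3 + Hoechst 60 min RT; image 20x; fit gain/loss vs DMSO.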

outcome, inactive:
O=C1c2c(O)cccc2Cc2cccc(O)c21, CCCCCCCC(=O)OC, CCc1cc(C2=C(C(=O)O)N(c3ccccc3C(F)(F)F)S(=O)(=O)c3ccccc32)cc2c1OCO2, OCC(O)CO, S=c1[nH]c2ccccc2s1, CCCCCCCCCC[N+](C)(C)[O-], COc1ccc(C(=O)Nc2nc3ccccc3c(NCc3ccccc3)c2C#N)cc1, CO[C@@H]1COCC[C@@H]1N[C@@H]1CC[C@@](C(=O)N2CCc3ncc(C(F)(F)F)cc3C2)(C(C)C)C1, CS(=O)(=O)c1ccc([C@@H](C[C@H]2CCC(=O)C2)C(=O)Nc2cnccn2)cc1Cl, Oc1ccc(O)cc1, NCCOCCOCCN, CCc1nc(N)nc(N)c1-c1ccc(Cl)cc1, CC(C)(O)c1ccc(CNC(=O)c2cccnc2Oc2ccc(F)cc2)cc1, Nc1nc(Cl)nc2c1ncn2[C@H]1C[C@H](O)[C@@H](CO)O1, CN(C)CCCN(C)CCCN(C)C, Cc1cc(SC2=C(O)C[C@@](CCc3ccc(N)cc3)(C(C)C)OC2=O)c(C(C)(C)C)cc1CO, CCCCc1nc2cccnc2n1Cc1ccc(-c2ccccc2-c2nnn[nH]2)cc1, OCC(CO)n1cnc(-c2ccc(F)cc2)c1-c1ccnc(Oc2ccccc2)n1, c1ccc2occc2c1, CCCCC(CC)COC(=O)CCCCCCCC(=O)OCC(CC)CCCC (centres undefined), CC(C)(C)c1ccccc1, COC(=O)CCC(=O)OC, CCCCC(CC)COP(=O)(OCC(CC)CCCC)OCC(CC)CCCC (centres undefined), COC(=O)CCCC(=O)OC, O=C(O)c1[nH]n(-c2ccc(S(=O)(=O)O)cc2)c(=O)c1N=Nc1ccc(S(=O)(=O)O)cc1

AC50, active:
CN(C)CCCN1c2ccccc2Sc2ccc(Cl)cc21 107 µM, COc1ccc(OC(F)(F)F)cc1CN[C@H]1CCCN[C@H]1c1ccccc1 28.8 µM, CN(C)C(=O)NC1(c2ccccc2)CCN(CC[C@@]2(c3ccc(F)c(F)c3)CN(C(=O)c3ccccc3)CCO2)CC1 104 µM, CN(C)C(=O)NC1(c2ccccc2)CCN(CCC[C@]2(c3ccc(Cl)c(Cl)c3)CCCN(C(=O)c3ccccc3)C2)CC1 25 µM
